Test results published in the supplement of paper PMC10646978.
± gives the standard deviation.

Tests used:
Conditions in all cases: modulator concentration 10 µM
[1] = system: RAW-Dual (murine macrophage reporter line); assay: NF-kB reporter (SEAP) activity fold change vs agonist alone; higher = enhanced NF-kB activity
Outline: (§1)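 Compound reached 10 μM final in each well by pin transfer, onto RAW-Dual murine macrophage reporter cells seeded at 50 000 per well in 384-well plates. After 1 hour at 37 °C, the cells were stimulated overnight with a PRR agonist. SEAP in the supernatant was read with QUANTI-Blue at 620 nm absorbance for NF-κB, and Lucia luciferase was read with QUANTI-Luc luminescence for IRF. Each signal was turned into fold change against the mean agonist-only control on the same plate, and two replicate plates were averaged with propagated errors.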

[2] = system: RAW-Dual (murine macrophage reporter line); assay: IRF reporter (Lucia luciferase) activity fold change vs agonist alone; higher = enhanced IRF activity
Outline: as §1

[3] = system: RAW-Dual (murine macrophage reporter line); assay: viability score (confluency relative to resting cells, overnight) (fraction); higher = more viable, active = viable (0.7 or more)
Outline: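 RAW-Dual macrophages in 384-well plates were exposed overnight to compound at 10 μM final. Confluency was imaged with IncuCyte, and two confluency masks were generated with IncuCyte software over all imaged wells. The viability score is confluency expressed relative to resting cells. Compounds were called viable if both masks exceeded 70% of resting cells.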

[4] = agonist: CpG ODN 1826 0.5 ug/mL

Row | Structure (SMILES) | NF-kB reporter [1, 4] | NF-kB reporter ([1]; agonist: LPS 0.1 ug/mL) | NF-kB reporter ([1]; agonist: MPLA […]) | IRF reporter ([2]; agonist: 3'3'-cGAMP 10 ug/mL) | IRF reporter ([2]; agonist: LPS 0.1 ug/mL) | IRF reporter ([2]; agonist: MPLA […]) | viability score [3]
1 | O=C(CSc1nc(-c2ccccc2)c(-c2ccccc2)[nH]1)N1CCOCC1 | 1.05 ± 0.32 | 1.08 ± 0.16 | 1.05 ± 0.1 | 0.897 ± 0.032 | 1.28 ± 0.17 | 1.32 ± 0.17 | 0.996 (active)
2 | O=[N+]([O-])c1ccc(OCC(O)CN2CCN(c3ccccc3)CC2)cc1 (centres undefined) | 0.91 ± 0.072 | 1.02 ± 0.059 | 0.964 ± 0.086 | 0.982 ± 0.024 | 1.42 ± 0.19 | 1.15 ± 0.15 | 1.01 (active)
3 | CN(C)Cc1ccc(S(=O)(=O)n2ccc(/C=C/C(=O)NO)c2)cc1 | 0.517 ± 0.028 | 0.946 ± 0.11 | 1.25 ± 0.12 | 1.3 ± 0.12 | 1.49 ± 0.18 | 1.6 ± 0.36 | 0.334 (inactive)
4 | O=C(NCCN1CCOCC1)c1ccc(F)cc1 | 1.11 ± 0.1 | 0.995 ± 0.094 | 1.01 ± 0.039 | 1.05 ± 0.17 | 1.03 ± 0.053 | 1 ± 0.12 | 0.986 (active)
5 | Cc1nc2ccc(Cl)cn2c(=O)c1NC(=O)c1c(F)cccc1Cl | 0.78 ± 0.034 | 1.05 ± 0.11 | 0.96 ± 0.083 | 1.05 ± 0.049 | 1.09 ± 0.25 | 1.2 ± 0.41 | 0.965 (active)
6 | Cc1cc(C(=O)NNCc2ccccc2)no1 [Prestw-795] | 1.09 ± 0.18 | 1.18 ± 0.11 | 0.992 ± 0.076 | 0.958 ± 0.026 | 1.06 ± 0.24 | 1.29 ± 0.14 | 0.997 (active)
7 | CN(C)CC/C=C1/c2ccccc2COc2ccc(CC(=O)O)cc21.Cl | 1.35 ± 0.26 | 1.22 ± 0.36 | 1.66 ± 0.75 | 0.953 ± 0.039 | 1.42 ± 0.17 | 1.2 ± 0.094 | 0.992 (active)
8 | Cc1cc(OCC(=O)Nc2ccccc2-c2ccccc2)ccc1Br | 0.776 ± 0.073 | 0.888 ± 0.06 | 0.972 ± 0.099 | 1.03 ± 0.048 | 1.47 ± 0.087 | 1.55 ± 0.13 | 0.997 (active)
9 | CC1CCc2c(oc3ccc(NS(=O)(=O)c4ccc(F)cc4)cc23)C1 (centres undefined) | 0.607 ± 0.1 | 0.626 ± 0.075 | 0.918 ± 0.032 | 0.853 ± 0.035 | 0.643 ± 0.11 | 1.76 ± 0.23 | 0.144 (inactive)
10 | COc1ccc(OC)c(Nc2nc(-c3c(C)nc4ccccn34)cs2)c1 | 1.35 ± 0.22 | 1.45 ± 0.12 | 1.58 ± 0.13 | 0.241 ± 0.0091 | 1.25 ± 0.22 | 1.53 ± 0.24 | 0.967 (active)
11 | COc1ccc(Cl)cc1C(=O)Nc1cc(C(F)(F)F)cc(C(F)(F)F)c1 | 1.03 ± 0.082 | 1.01 ± 0.059 | 0.962 ± 0.086 | 0.966 ± 0.024 | 1.54 ± 0.26 | 1.19 ± 0.23 | 1.01 (active)
12 | Cn1nc(-c2ccc(F)cc2)cc1C(=O)NCC1(CO)CC1 | 0.865 ± 0.037 | 1.04 ± 0.1 | 1.03 ± 0.056 | 1.03 ± 0.049 | 1.09 ± 0.32 | 1.23 ± 0.33 | 1.02 (active)
13 | COc1ccc(C(=O)ON=C(N)c2ccc(OC)c(OC)c2)cc1OC | 0.825 ± 0.096 | 0.878 ± 0.09 | 0.971 ± 0.086 | 0.933 ± 0.078 | 1.1 ± 0.07 | 1.13 ± 0.11 | 1.01 (active)
14 | O=C(Nc1cc(C(F)(F)F)cc(C(F)(F)F)c1)c1cc(Br)ccc1Cl | 0.966 ± 0.11 | 1.02 ± 0.066 | 0.912 ± 0.059 | 0.693 ± 0.043 | 1.52 ± 0.2 | 1.05 ± 0.2 | 1.01 (active)
15 | COC1(c2ccc(Cl)cc2)OC(=O)c2ccccc21 (centres undefined) | 0.805 ± 0.1 | 0.974 ± 0.052 | 1.07 ± 0.093 | 0.9 ± 0.052 | 1.06 ± 0.073 | 1.13 ± 0.16 | 0.992 (active)
16 | Cl.Cl.Fc1ccc(C(c2ccc(F)cc2)N2CCN(C/C=C/c3ccccc3)CC2)cc1 | 1.06 ± 0.087 | 0.97 ± 0.1 | 1.42 ± 0.3 | 1.06 ± 0.068 | 1.11 ± 0.082 | 1.26 ± 0.14 | 0.999 (active)
17 | OCCN(CCO)CC(O)Cn1c2ccc(Br)cc2c2cc(Br)ccc21 (centres undefined) | 0.301 ± 0.024 | 0.484 ± 0.035 | 0.617 ± 0.06 | 0.742 ± 0.024 | 1.42 ± 0.24 | 1.35 ± 0.15 | 0.94 (active)
18 | NS(=O)(=O)c1cc(Cl)c(Cl)c(S(N)(=O)=O)c1 [Prestw-809] | 1.15 ± 0.13 | 1.02 ± 0.083 | 0.953 ± 0.046 | 0.916 ± 0.067 | 0.92 ± 0.093 | 0.911 ± 0.16 | 1 (active)
19 | CCCS(=O)c1ccc2nc(NC(=O)OC)[nH]c2c1 (centres undefined) | 1.04 ± 0.15 | 0.998 ± 0.1 | 1.05 ± 0.037 | 0.971 ± 0.058 | 0.927 ± 0.037 | 0.917 ± 0.11 | 0.998 (active)
20 | COc1ccc(Nc2nc(N3CCCC(C)C3)nc3[nH]ncc23)cc1 (centres undefined) | 0.608 ± 0.03 | 0.617 ± 0.051 | 0.768 ± 0.048 | 0.623 ± 0.045 | 0.905 ± 0.21 | 1.32 ± 0.46 | 0.264 (inactive)
21 | Cn1c(=O)c2c(ncn2CC2OCCO2)n(C)c1=O | 0.89 ± 0.12 | 0.921 ± 0.067 | 0.99 ± 0.057 | 0.919 ± 0.084 | 0.904 ± 0.11 | 0.845 ± 0.17 | 1 (active)
22 | CCc1c2c(nc3ccc(OC(=O)N4CCC(N5CCCCC5)CC4)cc13)-c1cc3c(c(=O)n1C2)COC(=O)[C@]3(O)CC.Cl.O.O.O | 1.06 ± 0.25 | 1.41 ± 0.23 | 1.54 ± 0.55 | 0.866 ± 0.042 | 1.35 ± 0.35 | 1.2 ± 0.16 | 0.975 (active)
23 | CCCC(=O)Nc1ccc(N2CCOCC2)c(Cl)c1 | 1.09 ± 0.21 | 1.04 ± 0.098 | 0.964 ± 0.098 | 0.875 ± 0.026 | 1.28 ± 0.22 | 1.21 ± 0.12 | 1 (active)
24 | CCN(CC)c1ccc(C=C(C#N)c2n[nH]c(N)c2C#N)c(OC)c1 | 1.43 ± 0.16 | 0.885 ± 0.095 | 0.976 ± 0.092 | 0.577 ± 0.036 | 0.865 ± 0.12 | 1.18 ± 0.15 | 1.02 (active)
25 | Oc1ccc(/C=C/c2cc(O)cc(O)c2)cc1 | 1.06 ± 0.16 | 1.23 ± 0.28 | 1.11 ± 0.084 | 0.695 ± 0.041 | 0.845 ± 0.13 | 0.798 ± 0.12 | 0.982 (active)
26 | O=C(NCCCOc1cccc2cccnc12)c1cccnc1 | 0.892 ± 0.081 | 0.909 ± 0.077 | 1.11 ± 0.13 | 1 ± 0.049 | 1.17 ± 0.2 | 1.25 ± 0.39 | 0.989 (active)
27 | CCCCCCCCCCC[C@@H](C[C@@H]1OC(=O)[C@H]1CCCCCC)OC(=O)[C@H](CC(C)C)NC=O | 1.1 ± 0.083 | 0.92 ± 0.058 | 1.02 ± 0.044 | 1.04 ± 0.23 | 0.927 ± 0.048 | 0.923 ± 0.12 | 1 (active)
